Article PMC4336329 (PLoS ONE, 2015)
Hit rate of the full screen: of about 310,000 compounds, about 14,000 (4.5%) showed an effect of 50% or more. Effects have a minus sign here. The sample holds strong results, similar compounds and a random draw of the others, so the mix is not that of the screen.

target: human ether-à-go-go-related gene (hERG) potassium channel (human, UniProt Q12809); assay: primary screen, population patch clamp on CHO cells stably expressing hERG; higher = less effect of the substance
Sequence (Q12809 whole entry, looked up): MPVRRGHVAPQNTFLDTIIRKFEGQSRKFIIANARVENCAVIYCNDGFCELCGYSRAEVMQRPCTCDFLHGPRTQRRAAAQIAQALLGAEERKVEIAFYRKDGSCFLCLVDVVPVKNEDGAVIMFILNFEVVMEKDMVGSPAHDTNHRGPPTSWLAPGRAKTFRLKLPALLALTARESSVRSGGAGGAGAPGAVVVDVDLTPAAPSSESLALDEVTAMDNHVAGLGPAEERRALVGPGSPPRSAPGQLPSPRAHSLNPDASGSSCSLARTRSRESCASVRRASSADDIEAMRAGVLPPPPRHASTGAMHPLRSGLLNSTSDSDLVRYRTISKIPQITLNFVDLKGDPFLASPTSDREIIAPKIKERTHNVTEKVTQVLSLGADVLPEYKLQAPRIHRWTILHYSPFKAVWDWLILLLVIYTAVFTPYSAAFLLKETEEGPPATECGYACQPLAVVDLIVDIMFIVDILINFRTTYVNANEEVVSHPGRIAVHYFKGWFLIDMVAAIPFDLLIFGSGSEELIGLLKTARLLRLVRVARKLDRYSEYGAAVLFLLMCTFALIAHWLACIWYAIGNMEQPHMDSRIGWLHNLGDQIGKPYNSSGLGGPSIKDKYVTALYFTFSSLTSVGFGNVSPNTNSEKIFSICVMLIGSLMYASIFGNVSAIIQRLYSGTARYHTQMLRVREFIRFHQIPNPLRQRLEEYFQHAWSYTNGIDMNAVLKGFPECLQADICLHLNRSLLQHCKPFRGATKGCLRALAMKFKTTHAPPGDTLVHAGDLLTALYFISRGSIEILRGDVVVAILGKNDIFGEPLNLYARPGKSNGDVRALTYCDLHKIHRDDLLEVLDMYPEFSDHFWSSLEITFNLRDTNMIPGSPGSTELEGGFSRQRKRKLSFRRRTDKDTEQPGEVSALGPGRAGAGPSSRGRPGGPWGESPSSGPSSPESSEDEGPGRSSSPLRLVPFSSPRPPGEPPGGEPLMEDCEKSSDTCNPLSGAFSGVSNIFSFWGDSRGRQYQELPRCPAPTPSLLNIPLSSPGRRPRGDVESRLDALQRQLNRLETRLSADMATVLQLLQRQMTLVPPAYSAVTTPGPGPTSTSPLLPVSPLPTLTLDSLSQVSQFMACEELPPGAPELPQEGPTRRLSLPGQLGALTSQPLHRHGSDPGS
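Further: peak tail current of the secondary pulse compared with the same well before compound.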

| Compound | hERG current change (%, negative = inhibition) at 10uM [%] |
| --- | --- |
| Br.CCCCCCn1c2c(c(=N)c3c1CCC3)CCC2 | -76.5 |
| CN(C)CCN=Cc1c(O)n(Cc2ccccc2)c(=O)c2ccccc12 | -52.2 |
| COC(=O)c1cc(NC(=O)c2cccc(F)c2)cc(C(=O)OC)c1 | 5.98 |
| O=C(c1cc(COc2cccc(C(F)(F)F)c2)on1)N1CCc2ccccc2C1 | 10.4 |
| Cc1ccc(C(C)(C)C)cc1S(=O)(=O)Nc1ncnc2sccc12 | 12.2 |
| Nc1ccc(N=Nc2ccccc2)c2ccccc12 | 22.4 |
| c1ccc(CNc2nc(-c3ccccc3)nc3ccccc23)cc1 | 4.15 |
| COc1ccc(N2CCCC2=N)c(OC)c1.Cl | 12.7 |
| CCOc1ccccc1OCCC(=O)OCC(=O)Nc1c(C)nn(-c2ccccc2)c1C | 1.41 |
| CCN(CC)S(=O)(=O)c1cccc(NC(=S)NC(=O)/C=C/c2ccc(S(=O)(=O)N3CCOCC3)cc2)c1 | -6.82 |
| CCCC1Cc2nc(Cl)c(C#N)cc2CO1 (stereo not drawn) | 15.6 |
| CCN(CC)C(=O)CSc1nnc(-c2ccccc2)n1-c1ccccc1 | 17.8 |
| Cc1cc(C)c(C(=O)N(CCN(C)C)CC2CCCN(Cc3ccccc3F)C2)o1 (stereo not drawn) | 7.61 |
| CCc1cc2c(SCC(=O)N(C)C3CCS(=O)(=O)C3)ncnc2s1 (stereo not drawn) | -20.1 |
| Cc1cc2oc(=O)cc(CN3CCOCC3)c2cc1O | -22.6 |
| CC1CCN(C(=S)Nc2ccc3nc4n(c(=O)c3c2)CCCCC4)CC1 | -55.2 |
| O=C(Nc1c2c(nn1-c1cccc(Cl)c1)CS(=O)(=O)C2)c1ccco1 | -37.9 |
| CCc1ccc(Nc2nnc(SCc3cc(=O)n4ccsc4n3)s2)cc1 | -11.5 |
| COCCNC(=O)c1ccc(CS(=O)(=O)c2c(Cl)cccc2Cl)o1 | 0.994 |
| CC(=O)Nc1ccc(N/C(N)=N/c2nc(C)cc(C)n2)cc1 | 14 |
| Cl.N=c1c2c(n(Cc3ccc(Cl)c(Cl)c3)c3c1CCC3)CCCC2 | -15.8 |
| CSC1=NSC2=NC(=O)/C(=C\c3ccc(OC(=O)c4ccco4)cc3)C(=N)N12 | 9.54 |
| O=C(Nc1cccc(S(=O)(=O)N2CCCC2)c1)c1cccc(OC(F)F)c1 | -56.4 |
| COc1ccc(CCN2C(=O)CC(N3CCN(S(=O)(=O)c4ccccc4)CC3)C2=O)cc1OC (stereo not drawn) | -5.73 |
| Cc1cccc(N(Cc2ccc(Cl)cc2)S(C)(=O)=O)c1 | 21.1 |
| COC(=O)c1ccc(NC2=C(Cl)C(=O)OC2OC(=O)c2ccccc2)cc1 (stereo not drawn) | -22.5 |
| O=C(Nc1ccc(-c2cn3ccccc3n2)cc1)c1ccco1 | -11.4 |

| Compound | hERG current change (%, negative = inhibition) at 10uM [%] |
| --- | --- |
| COc1ccccc1NC(=O)N1CCN(c2ccnc3cc(Cl)ccc23)CC1 | -80.5 |
| O=C(COc1ccc(Cl)cc1)NCc1n[nH]c(=O)c2ccccc12 | -13 |
| O=C(NCCCN1CCCC1=O)Nc1ccc(Cl)cc1 | 2.13 |
| COc1ccc(Nc2ccc(Nc3ccc(OC)cc3)nn2)cc1 | 18.6 |
| CC(C)(C)NC(=O)C(c1ccccn1)N(C(=O)C1CSC(=O)C1)c1ccc(F)cc1 (stereo not drawn) | 6.26 |
| COC(=O)C1=C(C(=O)OC)SC2(S1)C(C(=O)OC)=C(C(=O)OC)SC1=C2c2cc(C)cc(C)c2NC1(C)C | 26.1 |
| CCOC(=O)N1CCN(C(=O)c2cnn3c(C(F)F)cc(-c4ccc(C)cc4)nc23)CC1 | -0.653 |
| CCc1ccccc1OC[C@@H](O)CN[C@H]1CCCc2ccccc21.O=C(O)C(=O)O | -24.7 |
| COc1ccccc1C1C2=C(CCCC2=O)N(CC(=O)O)C2=C1C(=O)CCC2 | 15.9 |
| O=C(N/C(=C/c1cccnc1)C(=O)N1CCOCC1)c1ccco1 | 6.59 |
| COc1ccccc1NC(=O)Cn1c(C)nc2c(sc(=S)n2Cc2ccco2)c1=O | -32.6 |
| O=C(NNC(=O)C12CC3CC(CC(C3)C1)C2)c1csc(N2CCOCC2)n1 | 11.3 |
| COc1ccccc1S(=O)(=O)Cc1ccc(C(=O)N2CCN(c3ccccn3)CC2)o1 | -17.8 |
| O=C(c1ccccc1)c1ccc(-c2ccc(O)cc2)cc1 | 10.1 |
| Cc1cc(NC(=O)CCC(=O)N(c2ccccc2)C(C(=O)NC2CCCC2)c2ccncc2)no1 (stereo not drawn) | 2.53 |
| Cc1cc(C)n2c(-c3ccccc3Cl)nnc2n1 | -14.8 |
| Cc1cc(C)cc(NC(=O)NCC(O)COc2ccc([N+](=O)[O-])cc2)c1 (stereo not drawn) | -42.3 |
| O=C(NCCCN1CCOCC1)c1ccccc1NS(=O)(=O)c1ccc(F)cc1 | -41.5 |
| CC(Oc1ccc(Cl)cc1)C(=O)NCCCn1ccnc1 (stereo not drawn) | -7.09 |
| Cc1ccc(C2=NNC(C(O)C(O)C(O)CO)S2)cc1 (stereo not drawn) | 11.6 |
| COc1ccccc1C(CNc1ncnc2sc(C)c(C)c12)N(C)C (stereo not drawn) | -55.4 |
| CCN1CCN(C(CNS(=O)(=O)c2ccc(C)cc2)c2cccnc2)CC1 (stereo not drawn) | -35.9 |
| CC1(C)CC(=O)C2=C(C1)N(CCN1CCOCC1)C1=C(C(=O)CC(C)(C)C1)C2c1cccc(F)c1 | -33.5 |
| Cl.c1ccc2c(c1)oc1c(NCCCn3ccnc3)ncnc12 | -58.7 |
| CCOC(=O)C1CCN(C(=O)c2cc3c(C)cc(C)cc3[nH]2)CC1 | -15.2 |
| Cl.OCCNc1nc(Nc2cccc(O)c2)nc2ccccc12 | -23.8 |
| CCOC(=O)c1cccc(N2C(=O)c3ccccc3S2(=O)=O)c1 | -59.5 |
